ChEMBL document CHEMBL3988442, “University of Dundee, Small-Polar-MMV Screening Library” (2021)

Columns and labels:
[1] = biological target: T1, Aspartate--tRNA(Asp/Asn) ligase (Mycobacterium tuberculosis (strain ATCC 25618 / H37Rv)) (UniProt P9WFW3); assay: Assay for Asp RNA synthetase-1 from Mycobacterium tuberculosis; assay type: functional; parameters: scale not given: direction of the effect not stated beside the values; conditions: 30 µM; further: in the data most compounds retested in dose-response had high values
T1 sequence (whole entry): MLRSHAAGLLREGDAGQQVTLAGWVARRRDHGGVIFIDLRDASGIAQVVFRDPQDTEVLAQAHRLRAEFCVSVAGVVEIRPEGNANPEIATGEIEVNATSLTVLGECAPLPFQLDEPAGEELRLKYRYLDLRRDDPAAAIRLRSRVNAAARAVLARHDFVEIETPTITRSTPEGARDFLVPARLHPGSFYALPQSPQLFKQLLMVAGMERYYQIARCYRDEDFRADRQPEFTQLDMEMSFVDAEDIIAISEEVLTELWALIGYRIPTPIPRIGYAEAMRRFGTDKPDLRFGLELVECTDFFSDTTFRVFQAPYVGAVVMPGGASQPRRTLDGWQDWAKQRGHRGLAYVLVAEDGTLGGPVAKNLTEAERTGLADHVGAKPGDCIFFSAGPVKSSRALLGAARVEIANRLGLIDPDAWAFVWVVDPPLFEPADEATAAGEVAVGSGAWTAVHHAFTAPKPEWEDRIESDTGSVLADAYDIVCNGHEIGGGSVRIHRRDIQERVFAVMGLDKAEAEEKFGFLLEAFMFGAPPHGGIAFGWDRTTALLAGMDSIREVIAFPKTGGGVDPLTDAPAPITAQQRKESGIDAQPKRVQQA

[2] = biological target: Shiga toxin 2 (Escherichia coli O157:H7) (UniProt P09385+P09386); assay: E. coli 0.157:H7 Shiga Toxin SOP - stx2 screening assay; assay type: functional; parameters: scale not given: direction of the effect not stated beside the values; conditions: 30 µM

SMILES	Percent Effect [1] [%]	Percent Effect [2] [%]
O=C1C(NCc2nnc3n2CCCC3)CCCN1c1cccc(F)c1 (configuration not stated)	0.344	-64.6
Cc1n[nH]c(C)c1-c1cnc(CC2CCN(C)C2)cn1 (configuration not stated)	-0.897	-18.2
c1cc(-c2nc(CN3CCn4c(nnc4C4CC4)C3)cs2)cs1	-2.61	-11.5
Cc1nc(-c2ccccc2)n(CC(=O)N(C(C)C)C(C)C)n1	4.15	23.2
CCNC(=O)c1ccc(CNCc2c(C)nn(C)c2N(C)C)cc1	-0.75	-25.7
Cc1nc(-c2cccc(C(=O)O)c2)cc(C2CCN(C(C)C)C2)n1 (configuration not stated)	-4.63	4.12
CC(C)N(C)CC(=O)N1CCCC(c2ccc(C(=O)O)cc2)C1 (configuration not stated)	-4.14	18.4
CCn1ncc2c1CCCC2NCc1ccc(OC)c(C)c1 (configuration not stated)	-4.46	-11.4
CCCNC(=O)CNC(=O)CCc1ccccc1Br	-2.76	-0.75
O=C(C1=CCCC1)N1CCC[C@]2(C[C@@H](OCc3ccncc3)CO2)C1	5.27	-14.6
N#Cc1c(F)cccc1N1CCC(NS(=O)(=O)c2cccs2)CC1	10.6	-25.2
c1ccc(CCNC2CCc3ncnn3C2)nc1 (configuration not stated)	5.83	-16.7
Cc1noc(C)c1C1CCCN1C(=O)CN1CC2(CCNCC2)OC1=O (configuration not stated)	-0.658	-21
COc1cc(C(=O)N(C2CC2)C2CC(=O)NC2=O)ccc1C (configuration not stated)	-3.91	3.11
Cc1ccc([C@]2(O)CC[C@H]3CN(Cc4cccc(Cl)c4Cl)C[C@H]32)nc1	7.16	6.78
Cn1ccnc1CN1CCN(c2ccc(C#N)cc2F)CC1	-2.39	-29.4
Cc1[nH]c2ccccc2c1-c1ccnc(NC[C@H](O)CO)n1	0.691	-30.4
OCC1CCCN1c1cc(NCCc2c[nH]c3ccccc23)ncn1 (configuration not stated)	11.5	-28.9
CC(C)(C)n1ncc2c1NC(=O)CC2c1ccccc1 (configuration not stated)	-5	22
COc1cccc(COCC(=O)N2CCCC(c3cc(C)[nH]n3)C2)c1 (configuration not stated)	1.92	28.3
CCc1nc(CN(Cc2cccs2)CC2CCCO2)no1 (configuration not stated)	2.75	15
COCCNC(=O)NCc1ccc(OC(C)C)c(F)c1	-1.07	29.6
Cc1c(F)cc(C(=O)O)cc1S(=O)(=O)Nc1cccc(C(F)F)c1	-0.0333	12.3

SMILES	Percent Effect [1] [%]	Percent Effect [2] [%]
O=C(c1ccco1)N1CCCC1C1CCN(Cc2ccccc2)CC1 (configuration not stated)	4.64	-11.3
Cc1nc2ccccc2c(=O)n1CCC(=O)N1CCSCC1	1.9	7.96
Cc1ncc(-c2ccnc(N3CCN(C)CC3)n2)c(-c2cccnc2)n1	4.45	-20.4
CCOc1cccc(C(=O)N2CCN(c3nccc(OC)n3)CC2)c1	7.36	22.4
Cc1cn[nH]c1C1CCCCN1C(=O)CCN1CCCCCC1 (configuration not stated)	8.57	28.2
O=C(C1CCC1)N1CCCC1c1nnc2n1CCCCC2 (configuration not stated)	-0.296	-16
COCCCN1CCCN(C(C)c2nc(C3CC3)no2)CC1 (configuration not stated)	-9.76	-23.4
Cc1cnn(CC2CCCN2C(=O)c2cc3c(F)cccc3[nH]2)c1 (configuration not stated)	4.86	-37.3
CC1(C)CC(N2Cc3nc(N)ncc3C2=O)CC(C)(C)N1	7.13	-32.6
COCC(C)(O)CNC(=O)COc1ccccc1OC (configuration not stated)	-4.69	-2.25
CC(C)(C)NC(=O)CNC(=O)CCc1ccccc1Br	0.279	-3.39
Cc1cc(CNC(=O)NC(C)c2ccc(N3CCOCC3)cc2)no1 (configuration not stated)	5.56	-23.6
Cc1cccc(C(=O)NC(CN2CCCC2=O)c2ccccc2)n1 (configuration not stated)	-1.37	14
CC(C(=O)N1CCCC1)N1CCC(c2nccn2CC2CCC2)CC1 (configuration not stated)	-1.49	-1.48
CCc1nc(C2CCCN(C(=O)c3cccc4cn[nH]c34)C2)no1 (configuration not stated)	4.75	29.8
CC(C)(C)c1ncc2c(n1)CN(C(=O)c1ccc(-c3nc[nH]n3)cc1)C2	-2.37	-62.9
Cc1cc(C2CCCN(C(=O)CN3CCN(C)CC3)C2)n[nH]1 (configuration not stated)	-0.728	13.2
CN(c1ccc(C(C)(C)C)cc1)S(=O)(=O)c1cc(C(=O)O)cs1	1.85	12.9
Cn1ccnc1CNC1CCCN(Cc2noc(C3CC3)n2)C1 (configuration not stated)	-0.413	-13.4
COc1ncccc1NC(=O)N(Cc1ccc(C)o1)C1CC1	-0.455	12.1
Cc1nc(CN2CCCN(C(=O)C(C)OCC3CC3)CC2)cs1 (configuration not stated)	-3.97	-12.8
CCc1nc(C2CCCN(C(=O)CN(C)S(C)(=O)=O)C2)no1 (configuration not stated)	-3.98	-6.61
Cc1ccc(-c2cn[nH]c2C2CCCN(c3nccc(N)n3)C2)cc1 (configuration not stated)	2.79	-37.9
